From the supplement of paper PMC8975748 come the findings set out here.

In experiment [1] the test system is Saccharomyces cerevisiae BY4741 SeMeCo community. In words: mean cell size (pixel area) (pixels); higher = larger cells. The following applies: 10 µM; 24 h; SM minimal medium. The method, boiled down:
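Plates of 384 wells were acoustically predosed with drug at a final 10 µM in SM medium, and 70 µl of a Saccharomyces cerevisiae BY4741 preculture diluted from OD600 = 1.0 to OD600 = 0.3 was added for 24 h. The yeast formed a four-plasmid fluorescent community in which each plasmid complements one auxotrophy and carries a fluorescent marker. Fixed cells were imaged by automated confocal microscopy and analysed in Harmony for mean cell pixel area per well. Values are means of 3 replicates. Same SeMeCo high-content imaging drug screen: Selleck FDA-approved drugs at 10 µM, 24 h in SM medium, 384-well plates, 3 replicates.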

Experiment [2] shares this test system. In words: z-score of prototroph abundance vs DMSO median; higher = larger share of this subpopulation than in DMSO controls. Conditions: 10 µM; 24 h; SM minimal medium; subpopulation (auxotrophy): Prototroph. The method, boiled down:
(§1)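 Automated confocal microscopy of paraformaldehyde-fixed cells was used to follow a Saccharomyces cerevisiae BY4741 community carrying four plasmids, each restoring one auxotrophy and encoding a distinct fluorescent protein. The community was pre-grown overnight to OD600 1.0, diluted to 0.3, and added at 70 µl to 384-well plates acoustically predosed with library drugs (10 µM final) for 24 h of growth in minimal SM medium. Single-auxotroph fluorescent strains set thresholds and autofluorescence correction, and each subpopulation's abundance was scored as a z-score against the vehicle-well median.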

Experiment [3] has the same test system. In words: z-score of subpopulation abundance vs DMSO median, subpopulation auxotrophic for M; higher = larger share of this subpopulation than in DMSO controls. The following applies: 10 µM; 24 h; SM minimal medium; subpopulation (auxotrophy): M. The method, boiled down:
as §1

Experiment [4] has the same test system. In words: z-score of subpopulation abundance vs DMSO median, subpopulation auxotrophic for L; higher = larger share of this subpopulation than in DMSO controls. The following applies: 10 µM; 24 h; SM minimal medium; subpopulation (auxotrophy): L. The gist of the method: as §1
Experiment [5] has the same test system. In words: z-score of subpopulation abundance vs DMSO median, subpopulation auxotrophic for U; higher = larger share of this subpopulation than in DMSO controls. The following applies: 10 µM; 24 h; SM minimal medium; subpopulation (auxotrophy): U. The gist of the method:
as §1

Experiment [6] has the same test system. In words: z-score of subpopulation abundance vs DMSO median, subpopulation auxotrophic for H; higher = larger share of this subpopulation than in DMSO controls. The following applies: 10 µM; 24 h; SM minimal medium; subpopulation (auxotrophy): H. The method, boiled down: as §1
The test system is the same in experiment [7]. In words: z-score of subpopulation abundance vs DMSO median, subpopulation auxotrophic for LU; higher = larger share of this subpopulation than in DMSO controls. The following applies: 10 µM; 24 h; SM minimal medium; subpopulation (auxotrophy): LU. The gist of the method: as §1
The test system is the same in experiment [8]. In words: z-score of subpopulation abundance vs DMSO median, subpopulation auxotrophic for LM; higher = larger share of this subpopulation than in DMSO controls. The following applies: 10 µM; 24 h; SM minimal medium; subpopulation (auxotrophy): LM. The gist of the method: as §1
Experiment [9] shares this test system. In words: z-score of subpopulation abundance vs DMSO median, subpopulation auxotrophic for HM; higher = larger share of this subpopulation than in DMSO controls. The following applies: 10 µM; 24 h; SM minimal medium; subpopulation (auxotrophy): HM. The gist of the method: as §1
Experiment [10] has the same test system. In words: z-score of subpopulation abundance vs DMSO median, subpopulation auxotrophic for HU; higher = larger share of this subpopulation than in DMSO controls. The following applies: 10 µM; 24 h; SM minimal medium; subpopulation (auxotrophy): HU. The method, boiled down:
as §1

Experiment [11] shares this test system. In words: z-score of subpopulation abundance vs DMSO median, subpopulation auxotrophic for UM; higher = larger share of this subpopulation than in DMSO controls. Conditions: 10 µM; 24 h; SM minimal medium; subpopulation (auxotrophy): UM. The gist of the method: as §1
For experiment [12] the test system is unchanged. In words: z-score of subpopulation abundance vs DMSO median, subpopulation auxotrophic for HL; higher = larger share of this subpopulation than in DMSO controls. The following applies: 10 µM; 24 h; SM minimal medium; subpopulation (auxotrophy): HL. The method, boiled down:
as §1

The test system is the same in experiment [13]. In words: z-score of subpopulation abundance vs DMSO median, subpopulation auxotrophic for HLU; higher = larger share of this subpopulation than in DMSO controls. The following applies: 10 µM; 24 h; SM minimal medium; subpopulation (auxotrophy): HLU. The gist of the method: as §1
The test system is the same in experiment [14]. In words: z-score of subpopulation abundance vs DMSO median, subpopulation auxotrophic for HUM; higher = larger share of this subpopulation than in DMSO controls. The following applies: 10 µM; 24 h; SM minimal medium; subpopulation (auxotrophy): HUM. The method, boiled down:
as §1

For experiment [15] the test system is unchanged. In words: z-score of subpopulation abundance vs DMSO median, subpopulation auxotrophic for LUM; higher = larger share of this subpopulation than in DMSO controls. Conditions: 10 µM; 24 h; SM minimal medium; subpopulation (auxotrophy): LUM. The gist of the method:
as §1

Experiment [16] shares this test system. In words: z-score of subpopulation abundance vs DMSO median, subpopulation auxotrophic for HLUM; higher = larger share of this subpopulation than in DMSO controls. The following applies: 10 µM; 24 h; SM minimal medium; subpopulation (auxotrophy): HLUM. The method, boiled down: as §1
Experiment [17] shares this test system. In words: z-score of subpopulation abundance vs DMSO median, subpopulation auxotrophic for HLM; higher = larger share of this subpopulation than in DMSO controls. Conditions: 10 µM; 24 h; SM minimal medium; subpopulation (auxotrophy): HLM. The gist of the method: as §1

Each structure is given as a SMILES string. Counter-ions that a name gives are not always drawn. ± gives the standard deviation of the averaged measurements.

In turn, `OB1OCc2cc(F)ccc21` [Tavaborole (AN-2690)] showed a mean cell size in experiment [1] of 14 ± 0.24. Further, the “z-score of prototroph abundance” value in experiment [2] was -16.4. Besides, the “z-score of subpopulation abundance” value is 1 in [3]; 0.22 in experiment [4]; -3.62 in experiment [5]; 14.2 in experiment [6]; 4.22 in [7]; 6.17 in experiment [8]. Further, the “z-score of subpopulation abundance” value in experiment [9] came to 27.5; in [10] it was 5.21; in experiment [11], 7.1; in experiment [12], 17.6; in experiment [13] it was 23.2; in experiment [14], 16.9. Also, in [15], the “z-score of subpopulation abundance” value came to 16.4.
In experiment [1], `Cc1c(S(=O)(=O)O)oc2c1C(=O)C(=O)c1c-2ccc2c1CCCC2(C)C` [Tanshinone IIA sulfonate (sodium)] came in with a mean cell size of 11.85 ± 0.095. The “z-score of prototroph abundance” value in experiment [2] was -0.48. Further, the “z-score of subpopulation abundance” value in [3] was 1.72; in experiment [4] it was 0.5; in experiment [6], 1.42; in experiment [7], -0.91; in experiment [8], -0.11; in experiment [9], -0.31. Moreover, the “z-score of subpopulation abundance” value in experiment [11] is 1.77; in experiment [12], 4.28; in experiment [13] it was -0.84; in [14], 0.71; in experiment [16], 1.74.
As for `Cc1ccc(Cl)c(Nc2ccccc2C(=O)O)c1Cl` [Meclofenamate Sodium], in [1], the mean cell size is 12.7 ± 0.19. In addition, the “z-score of prototroph abundance” value in experiment [2] is 1.11. For the same molecule, the “z-score of subpopulation abundance” value in experiment [3] is 0.25; in [4], -0.25; in experiment [5] it was -0.1; in experiment [6], -0.35; in experiment [7], -0.57; in experiment [8], -0.57. Also, the “z-score of subpopulation abundance” value in [9] was -0.47; in experiment [10] it was -0.21; in experiment [11] it was -0.07; in [12], -0.49; in [13] it was -0.7; in experiment [14], -0.63. The “z-score of subpopulation abundance” value in experiment [15] was -0.74; in experiment [16] it was -0.31.
Take `CC(C)[N+](C)(CCOC(=O)C1c2ccccc2Oc2ccccc21)C(C)C` [Propantheline bromide]: the “z-score of prototroph abundance” value in [2] worked out at 0.94. The “z-score of subpopulation abundance” value is 1.26 in [3]; -0.57 in experiment [4]; -0.28 in [5]; 0.9 in [6]; -0.92 in [7]; -0.04 in [8]. Also, the “z-score of subpopulation abundance” value is 0.76 in [9]; -1.12 in [11]; -1.23 in experiment [13]; -0.74 in experiment [17]; -1.5 in experiment [15]; -0.56 in experiment [16].
Molecule `CCCCCCCCCCCCCCCCOP(=O)([O-])OCC[N+](C)(C)C` [Miltefosine] returned a mean cell size in experiment [1] of 7.76 ± 0.26. The “z-score of prototroph abundance” value in [2] was -22.6. For the same molecule, the “z-score of subpopulation abundance” value in [3] was -7.93; in [4], -5.76; in experiment [5] it was -5.15; in experiment [6] it was -10.2; in experiment [7], 7.16; in experiment [8], -4.09. Moreover, the “z-score of subpopulation abundance” value was 0.26 in experiment [9]; 31.2 in [11]; 3.75 in experiment [12]; 0.88 in experiment [13]; 142 in experiment [14]; 161 in [16].
In experiment [1], `Cc1ccccc1C(OCCN(C)C)c1ccccc1` (stereo not drawn) [Orphenadrine Citrate] registered a mean cell size of 12.2 ± 0.14. In addition, the “z-score of prototroph abundance” value in experiment [2] amounted to 0.04. The “z-score of subpopulation abundance” value in experiment [3] was -0.02; in experiment [4], -0.09; in experiment [5], 0.9; in experiment [6], -0.33; in experiment [7], 0.36; in [8], -0.43. Also, the “z-score of subpopulation abundance” value in [9] is -0.64; in [10], 0.14; in [12], -1.07; in [13], 0.33; in experiment [14], -0.13; in experiment [16] it was -0.1.
With `CN1C2CCCC1CC(NC(=O)c1nn(C)c3ccccc13)C2` (stereo not drawn) [Granisetron HCl], in experiment [2], the “z-score of prototroph abundance” value was -0.01. In addition, the “z-score of subpopulation abundance” value in [3] is -0.02; in [4], 0.65; in [6] it was 1.08; in experiment [7], -0.06; in [8], 0.45; in [9], 0.45. The “z-score of subpopulation abundance” value in experiment [10] was -0.52; in [11] it was -0.36; in experiment [12] it was 0.42; in experiment [13], 0.66; in [17], -0.26; in experiment [16], -0.37.
`O=C(O)c1ccccc1O` [Salicylic acid] displayed a mean cell size in experiment [1] of 12.4 ± 0.14. For the same molecule, the “z-score of prototroph abundance” value in experiment [2] was 0.79. Also, the “z-score of subpopulation abundance” value in experiment [3] was -0.07; in experiment [4], -0.26; in experiment [5], -0.01; in [7] it was -0.68; in [8] it was -0.74; in experiment [9], 0.33. In addition, the “z-score of subpopulation abundance” value in [10] was -1; in [11], -0.89; in [12], -0.19; in [13], -0.57; in experiment [14] it was -1.03; in [15] it was -0.79. Besides, in experiment [16], the “z-score of subpopulation abundance” value was -0.68.
